According to PubChem BioAssay (NCI):
This is part of a sample that, as a whole, favours compounds with a hit. Of some 83,000 tested, about 20% had one in any assay.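 Cell lines were cultured in 96-well plates, exposed to a single compound concentration, and assessed for percent growth 48 hours later.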 Activity calls are given as the source filed them. The calls were made as follows: active = growth percent below 10; inactive = the rest.

How the values were obtained:
Assay in all cases: NCI-60 one-dose screen, 48 h (100 = growth as untreated, 0 = no growth, -100 = all killed)
Details in all cases: 10 µM unless noted
[1] = system: SK-MEL-2 melanoma
[2] = system: SN12C renal
[3] = system: UO-31 renal
[4] = system: TK-10 renal
[5] = system: ACHN renal
[6] = system: CAKI-1 renal
[7] = system: A498 renal
[8] = system: MOLT-4 leukemia
[9] = system: CCRF-CEM leukemia

Measured: growth

O=C(CCC(=O)OC1CCCC1)OC1CCCC1
inactive: [1] 93.2% | [2] 107% | [3] 90.4% | [4] 97.8% | [5] 95% | [6] 95.8% | [7] 101% | [8] 89.9%

Cc1cc(N/C=c2\sc3ncnn3c2=O)no1
inactive: [1] 101% | [2] 95.5% | [3] 91.5% | [4] 109% | [5] 106% | [6] 101% | [9] 123% | [8] 104%

CCCOC(=O)C1(O)CCCC1
inactive: [1] 90.8% | [2] 102% | [3] 90.6% | [4] 98.8% | [5] 94% | [6] 102% | [7] 103% | [8] 93.1%

CCCCCC(=O)OCc1ccccc1
inactive: [1] 92.7% | [2] 98.1% | [3] 82.7% | [4] 99.7% | [5] 98.1% | [6] 96.5% | [7] 114% | [8] 86.3%

O=C(Nc1ccc(I)cc1)c1cc([N+](=O)[O-])ccc1O
inactive: [2] 34.3% | [3] 22.5% | [4] 40% | [5] 48.8% | [6] 30.9% | [9] 28.4% | [8] 18.8%
active: [1] -0.392% | [7] -27.9%

COc1cc(NCCCN=C(N)NC(N)=NC(C)C)c2ncccc2c1
inactive: [1] 16.2% | [2] 38.1% | [3] 69.1% | [4] 107% | [5] 94% | [6] 94.7% | [7] 120% | [8] 57.7%
